Screening data from PubChem.
DT40 TDP1 no CPT – qHTS for Inhibitors of human tyrosyl-DNA phosphodiesterase 1 (TDP1): qHTS in cells in absence of CPT; DT40 Tdp1-/- hTDP1 cells, no CPT, ATP luminescence, 48 h; Potency, µM (top dose mostly 46.2 µM), inactives show top-dose activity change, negative = growth inhibition, hits mostly inhibitors; 420,000 tested, 15% active; AID 686978, 2013; further: potency means the concentration at half of the fitted maximal effect; nearly all actives have a fitted effect of over 55% in size
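Compound effects on proliferation are scored in DT40 Tdp1-/-;hTDP1 cells in the absence of CPT. ATP levels (CellTiter-Glo luminescence) are recorded after a ≥48 hr, 37 °C incubation.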
IL1B secr inh – blocks inflammasome-driven IL-1 beta release. AID 743279. THP-1 LPS/ATP IL-1B secretion, AlphaLISA, 16 h; hits give low values. 360,000 tested, 4.7% active. activity change, % at 57.5 µM; in the data active means activity change below about -50%; inconclusive means mostly about -30% to -49%
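Secreted IL-1B measured by AlphaLISA bead assay after 16 h compound exposure of THP-1 cells; compounds (final up to 57.5 uM) added 1 h before LPS (250 ng/mL) and ATP (1.25 mM) stimulation; lower signal means less secretion.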
HT1080 IDH1KD tx – kills HT-1080 cells with IDH1 knockdown | Potency, µM (highest dose often 46.1 µM), inactives show at the highest dose activity, negative = toxicity, most hits filed as cytotoxic | HT-1080 IDH1 knockdown viability, ATP luminescence, 48 h | 360,000 tested, 2% active | AID 686971;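 further: potency means the concentration at half of the fitted maximal effect; 0% = DMSO wells and -100% = cell-free medium wells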
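Assay cells: HT-1080 with IDH1 knockdown, 750 per well, RPMI/5% FBS. Exposure: 48 h at 37 °C following 2 h pre-incubation. Read: CellTiter-Glo luminescence; fitted concentration-response, curve class assigned.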
ELG1 DNA repair – ELG1-dependent DNA repair inhibition | AID 504467 | 330,000 tested, 2.3% active | Potency, µM (series often up to 46.1 µM), for inactives: at the top dose activity change, negative = inhibition, actives largely listed as inhibitors | HEK293T ELG1-luciferase reporter, luminescence, 16 h; DNA damage induced by 5-fluorouridine; further: potency means the concentration at half of the fitted maximal effect; nearly all actives have a fitted effect of over 55% in size
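Quantitative HTS, concentration-response format. 2,000 cells/well co-treated with 5-fluorouridine and compound, 16 hr in 5% CO2 at 37 °C; ONE-Glo luminescence read after 30 min.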
HT1080-NT tox – kills 2HG-producing HT-1080-NT fibrosarcoma cells. HT-1080-NT fibrosarcoma viability, CellTiter-Glo ATP luminescence, 48 h. 360,000 tested, 1.6% active. AID 686970. Potency, µM (highest dose often 46.1 µM), for the others: at the top dose activity, negative = less viability, most hits filed as cytotoxic;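 further: NT is the 2HG producing partner of a matched IDH1 knockdown line; potency means the concentration at half of the fitted maximal effect; 0% = DMSO-treated cells and -100% = media-only wells without cells; nearly all actives have a fitted effect of over 55% in size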
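750 cells/well, RPMI + 5% FBS; 2 h settle, compound pin-transfer, 48 h at 37 degrees C. CellTiter-Glo 10 min RT, luminescence. Normalized to DMSO and media-only wells.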
TDP1 cell CPT – DT40-hTDP1 cell growth loss with CPT | chicken DT40 Tdp1-/-;hTDP1 cells + 20 nM CPT, ATP luminescence, 48 h | AID 686979 | Potency, µM (doses to about 46.2 µM), for the others: at the highest dose activity change, negative = growth inhibition, actives largely listed as inhibitors | 420,000 tested, 12% active; further: potency means the concentration at half of the fitted maximal effect; nearly all actives have a fitted effect of over 55% in size
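Chicken DT40 Tdp1-/- cells complemented with human TDP1, 400 cells/well, exposed to compounds plus 20 nM camptothecin for at least 48 h at 37 C; viability read as ATP content by CellTiter-Glo luminescence.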
Active calls of the source: *; ? = inconclusive; · = no result shown; [ ] = remark or other dose. Sampled rows, rich in hits. Any-hit rate of the full collection: about 19%. Unless noted, the call rests on the fitted dose curve; in most records, active means well fitted curve in the direction sought with a large enough effect; inconclusive means small, poorly fitted or top-dose-only effect, or another doubt; inactive means no such curve, though single readings can be large; an effect the other way counts as inactive or inconclusive. Unless noted, on the % scale 0 is the no-effect control and ±100 the full control effect.

SMILES | DT40 TDP1 no CPT | IL1B secr inh | HT1080 IDH1KD tx | ELG1 DNA repair | HT1080-NT tox | TDP1 cell CPT
COC(=O)CSc1nnc2n(C3CCCCC3)c(=O)c3c4c(sc3n12)CCCC4 | ? | ? | 3% | -3% | -7% | 29µM*
O=C(Nc1ccccc1)Nc1cc(OCC(F)(F)F)cc(OCC(F)(F)F)c1 | 2.9µM* | -103* | 7.3µM* | ? | 6.5µM* | 4.1µM*
COc1ccc(NC(C)C(=O)N/N=C/c2ccc([N+](=O)[O-])s2)cc1 (centres undefined) | 23µM* | -9 | -4% | 18µM* | -21% | 16µM*
Cc1cc(C)cc(NC(=O)N2CCC(CN3CCCCCC3)CC2)c1 | ? | · | · | · | · | -50%
CCNC(=O)COC(=O)/C=C/c1cccc([N+](=O)[O-])c1 | -14% | -20 | 14% | 2% | 13% | 2%
COc1ccc(CC(=O)NNC2=Nc3cccc4cccc2c34)cc1 | -29% | · | -3% | 0% | 1% | -11%
COc1cc(C(=O)NCC(c2ccc(N(C)C)cc2)N2CCc3ccccc32)cc(OC)c1OC (centres undefined) | 18µM* | · | · | · | · | 7.3µM*
Cc1cc(-n2c(C)nc3ccccc3c2=O)ccc1NC(=O)c1ccc(C)c([N+](=O)[O-])c1 | 5.2µM* | · | · | · | · | 7.3µM*
O=C(N=Nc1c(O)[nH]c2ccccc12)c1ccccc1NS(=O)(=O)c1cccs1 | -29% | -1 | ? | -2% | -24% | 16µM*
Cc1ccc(CSc2nc3ccccc3c(=O)n2Cc2ccco2)cc1 | ? | 16 | -14% | ? | -18% | ?
CCc1ccc(C(=O)N2CCC(c3nc(-c4ccc(S(=O)(=O)N5CCCC5)cc4)no3)CC2)cc1 | 21µM* | · | · | · | · | ?
COc1cccc(C(=O)NCC(c2ccc(N(C)C)cc2)N2CCc3ccccc32)c1 (centres undefined) | ? | · | · | · | · | 8.2µM*
CNc1ccc(Cl)cc1S(=O)(=O)c1ccccc1[N+](=O)[O-] | 15µM* | -11 | ? | · | ? | -58%
COc1cc(Cl)c(C)cc1NC(=O)Cn1c2ncccc2c(=O)n1-c1ccccc1 | -22% | · | · | · | · | ?
Nc1ccc(Cc2nc3c(ccc4ccccc43)[nH]2)cc1 | -18% | 12 | ? | 0% | ? | -16%
COc1ccc(NC(=O)CC2C(=O)N(C)C(=S)N2CCc2ccc(F)cc2)cc1 (centres undefined) | ? | -64* | ? | ? | ? | ?
COC(=O)c1ccccc1S(=O)(=O)N1CCC(C(=O)OC(C)C(=O)N(C)Cc2ccccc2)CC1 (centres undefined) | ? | -4 | 3% | · | 8% | -30%
O=C1CCCN1CC(O)CS(=O)(=O)c1ccccc1 (centres undefined) | -5% | 15 | -4% | 6% | 4% | -12%
Cc1c(C(=O)N(C)Cc2cccc3ncccc23)cnn1-c1nccc(-c2ccccc2F)n1 | -28% | · | · | · | · | -3%
CCCCc1c(C)[nH]c2c(OC)cccc2c1=S | ? | · | · | · | · | -7%
CC(C)OCCCNC(=O)c1cc(-c2cccnc2)nc2ccccc12 | -14% | 17 | 6% | ? | 4% | ?
CCc1nccn1CCC(=O)NC1CCCc2c1cnn2-c1ccc(F)cc1F (centres undefined) | ? | 34 | -4% | 9% | 0% | ?
O=[N+]([O-])c1ccc(SNc2ccccc2)c([N+](=O)[O-])c1 | ? | -8 | -12% | · | -11% | ?
COCCCNC(=S)N1CCN(C(c2ccccc2)c2ccccc2)CC1 | ? | 11 | 0% | 2% | -1% | -33%
COc1cccc(-c2c(C(=O)N/N=C(\C)c3ccc(Cl)s3)nnn2-c2nonc2N)c1 | -11% | 20 | -9% | 0% | 0% | -19%
SMILES | DT40 TDP1 no CPT | IL1B secr inh | HT1080 IDH1KD tx | ELG1 DNA repair | HT1080-NT tox | TDP1 cell CPT
Cc1ccc(/C=C/C(=O)N2CCN(S(=O)(=O)c3c(C)c(C)cc(C)c3C)CC2)o1 | 15µM* | -29 | ? | -17% | -20% | 23µM*
O=C(CSc1nnc(Cc2cccs2)n1Cc1ccco1)Nc1cccc(Cl)c1 | ? | -9 | 1% | ? | 1% | ?
Cc1ccccc1S(=O)(=O)Cc1ccc(C(=O)N2CCN(c3cccc(C)c3C)CC2)o1 | 4.1µM* | 0 | 6.5µM* | 7.3µM* | 5.8µM* | 5.2µM*
Cc1cc(-c2ccccc2)nc(N/N=C/c2ccc(N(C)C)cc2)n1 | 15µM* | -20 | 9% | · | -18% | ?
CC1CCCN(C(=O)c2ccc(-c3ccccc3Cl)o2)C1 (centres undefined) | ? | -17 | -8% | ? | -13% | 12µM*
CCCCCCCCN1C(=O)[C@H](CC(=O)N2CCSCC2)C[C@@]2(C(=O)OC)CCCCC=C12 | ? | -68* | ? | · | ? | ?
C=CCOc1ccc(/C=C/C(=O)OCC(=O)NCc2cccc(OC)c2)cc1 | ? | 0 | -6% | ? | -2% | 2%
COC(=O)c1ccc(OC)c(Cn2c(=O)n(-c3cccc(Cl)c3)c(=O)c3c2c2cc(C)ccc2n3C)c1 | 1% | · | · | · | · | -13%
O=C1c2c(O)ccc(O)c2C(=O)c2c(NCCNCCO)ccc(NCCNCCO)c21 | 0.033µM* | -102* | 23µM* | 11µM* | 1.5µM* | 0.18µM*
Cc1ccc(C)c(N2CCN(CCCNC(=O)Cn3cccc3C(=O)c3ccccc3)CC2)c1 | 5.2µM* | -23 | 8% | ? | 2% | 5.2µM*
CCOc1ccc(-c2nc(CCl)cs2)cc1OC | 13µM* | -25 | 11% | ? | 13% | 10µM*
CCN(Cc1ccccc1)S(=O)(=O)c1ccc(S(=O)(=O)N2CCN(C)CC2)cc1 | -14% | -3 | 5% | 1% | -1% | -29%
COc1ccc(NS(=O)(=O)c2cccc(C(=O)O)c2)cc1S(=O)(=O)N1CCOCC1 | -2% | 7 | -4% | 0% | 0% | 4%
CCOC(=O)c1c(Nc2ccc(C)c(C)c2)nnc(-c2ccccc2)c1-c1ccccc1 | 16µM* | · | · | · | · | ?
O=[N+]([O-])c1ccccc1CN1CCN(Cc2ccccn2)CC1 | ? | -9 | 1% | 5% | 3% | 26µM*
CCCC[C@@H]1Cc2[nH][nH]c(=O)c2[C@H](c2ccc(C(C)C)cc2)O1 | ? | -65* | 1% | · | 22% | ?
Cn1nc(C(F)(F)F)c(/C=N/OC(=O)c2ccccc2)c1Sc1ccc(Cl)cc1 | 23µM* | ? | -21% | ? | -28% | 23µM*
